Reference: PubChem BioAssay (Tox21)
Several values for one entry are separate records, joined by “and”; a condition that tells them apart may be missing. Identical values can stand only once. Records with an inconclusive call do not appear. Some structures have more than one record in an assay (separate samples or runs), and their calls can disagree. Activity calls are given as the source filed them. Unless noted, calls come from the whole dose curve; as a rule, active = well fitted curve in the direction sought with a large enough effect in the repeat runs; inconclusive = weak or mixed curves; inactive = no such curve, though single readings can be large; an effect the other way counts as inactive or inconclusive.

How the values were obtained:
[1] = qHTS assay to identify small molecule agonists of the peroxisome proliferator-activated receptor delta (PPARd) signaling pathway - cell viability counter screen (AID 743211); note: nearly all actives have a fitted effect of over 55% in size; note: potency is the fitted concentration of half-maximal effect
Procedure, shortened: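 In the same wells used for beta-lactamase reporter measurement, cytotoxicity is scored by CellTiter-Glo. HEK293H PPARd-bla cells receive compound for 17 h at 37C following a 5 h settling period.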

[2] = qHTS assay to identify small molecule antagonists of the peroxisome proliferator-activated receptor delta (PPARd) signaling pathway - cell viability counter screen (AID 743213); note: nearly all actives have a fitted effect of over 50% in size; note: potency is the fitted concentration of half-maximal effect
Procedure, shortened: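 HEK293H cells with the PPARd UAS-bla reporter, co-treated 17 h at 37 C with compounds and L165041 (300 nM final), were lysed with CellTiter-Glo. Luminescence indicated viable cell content.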

[3] = qHTS assay to identify small molecule agonists of the farnesoid-X-receptor (FXR) signaling pathway - cell viability counter screen (AID 743218); note: nearly all actives have a fitted effect of over 45% in size; note: potency is the fitted concentration of half-maximal effect
Procedure, shortened: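 Same-well cytotoxicity check on FXR-UAS-bla HEK 293T cells: 5 h attachment, 16 h compound at 37 C, CellTiter-Glo luminescence read at room temperature after 30 min.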

[4] = qHTS assay to identify small molecule antagonists of the farnesoid-X-receptor (FXR) signaling pathway - cell viability counter screen (AID 743221; active = well fitted cell-killing curve with a large enough effect in the repeat runs, not every such curve was filed as active; note: nearly all actives have a fitted effect of over 50% in size; note: potency is the fitted concentration of half-maximal effect)
Procedure, shortened: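 Here viability was scored by luminescence after CellTiter-Glo addition to wells already read for beta-lactamase. Prior treatment: compound plus CDCA (50 uM final), 16 h, 37 C, HEK 293T FXR-bla cells.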

[5] = qHTS assay to identify small molecule agonists of the vitamin D receptor (VDR) signaling pathway - cell viability counter screen (AID 743224); note: nearly all actives have a fitted effect of over 50% in size; note: potency is the fitted concentration of half-maximal effect
Procedure, shortened: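 Counter screen for cytotoxicity: VDR-bla cells at 2,000 cells/well, 16 h compound exposure, then CellTiter-Glo luminescence after the beta-lactamase measurement.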

[6] = qHTS assay to identify small molecule antagonists of the vitamin D receptor (VDR) signaling pathway - cell viability counter screen (AID 743225); note: nearly all actives have a fitted effect of over 50% in size; note: potency is the fitted concentration of half-maximal effect
Procedure, shortened: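 Compounds were pinned onto VDR-bla HEK 293T cells together with 1-alpha,25-dihydroxyvitamin D3 at 3 nM final. After 16 h at 37C and 5% CO2 plus the reporter readout, cell viability was measured by CellTiter-Glo luminescence (30 min, room temperature).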

[7] = qHTS assay to identify small molecule agonists of the NFkB signaling pathway - cell viability counter screen (AID 1159515; calls by dose curve; note: nearly all actives have a fitted effect of over 55% in size; note: potency is the fitted concentration of half-maximal effect)
Procedure, shortened: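 Counter screen run alongside the NFkB-bla agonist assay: ME-180 reporter cells exposed to compounds for 5 hr, then lysed with CellTiter-Glo in the same wells. Luminescence, read after 30 min, reflects viable cells.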

[8] = qHTS assay to identify small molecule antagonists of the retinoid-related orphan receptor gamma (ROR-gamma) signaling pathway - cell viability counter screen (AID 1159520); note: nearly all actives have a fitted effect of over 50% in size; note: potency is the fitted concentration of half-maximal effect
Procedure, shortened: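 Tet-on ROR gamma CHO cells were given compounds for 2 hr, then doxycycline hyclate at 1 uM final, and incubated 16 hr at 37 C. Viability was measured as ATP content by CellTiter-Glo luminescence.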

[9] = qHTS assay to identify small molecule agonists of the AP-1 signaling pathway - cell viability counter screen (AID 1159525; calls by dose curve; note: nearly all actives have a fitted effect of over 55% in size; note: potency is the fitted concentration of half-maximal effect)
Procedure, shortened: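 Same-well cytotoxicity counter screen of the Tox21 10K library in ME-180 cells. The readout is ATP-dependent luminescence after 5 h compound treatment. Data are normalised to DMSO and tetra n-octyl ammonium bromide controls.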

[10] = molecular target: Bile acid receptor (Homo sapiens) (UniProt Q96RI1); experiment: qHTS assay to identify small molecule antagonists of the farnesoid-X-receptor (FXR) signaling pathway (AID 743217; active = well fitted inhibition curve with a large enough effect in the signal ratio in the repeat runs, not every such curve was filed as active; the % refers to the signal ratio)
Procedure, shortened: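 Quantitative HTS, beta-lactamase reporter format: FXR-UAS-bla HEK 293T cells co-treated 16 h at 37 °C with compounds and 50 uM final chenodeoxycholic acid, then read by B/G FRET fluorescence.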

[11] = molecular target: Bile acid receptor (Homo sapiens) (UniProt Q96RI1); experiment: qHTS assay to identify small molecule agonists of the farnesoid-X-receptor (FXR) signaling pathway (AID 743220; active = well fitted activation curve with a large enough effect in the signal ratio in the repeat runs, not every such curve was filed as active; the % refers to the signal ratio)
Procedure, shortened: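 FXR-UAS-bla HEK 293T cells carrying a UAS-driven beta-lactamase reporter were plated for 5 h at 37C/5% CO2, then exposed to DMSO-dissolved Tox21 10K compounds for 16 h at 37C. A LiveBLAzer B/G FRET substrate was loaded for 2 h at room temperature before fluorescence reading.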

[12] = molecular target: Nuclear receptor ROR-gamma (Homo sapiens) (UniProt P51449); experiment: qHTS assay to identify small molecule antagonists of the retinoid-related orphan receptor gamma (ROR-gamma) signaling pathway (AID 1159521; note: nearly all actives have a fitted effect of over 50% in size; note: potency is the fitted concentration of half-maximal effect)
Procedure, shortened: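 Test compounds were applied to Tet-on RORγ CHO cells 2 h ahead of doxycycline hyclate (1 uM final). Luciferase reporter activity was quantified by luminescence after 16 h at 37 C and 5% CO2.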

[13] = molecular target: Peroxisome proliferator-activated receptor delta (Homo sapiens) (UniProt Q03181); experiment: qHTS assay to identify small molecule agonists of the peroxisome proliferator-activated receptor delta (PPARd) signaling pathway (AID 743212; calls by dose curve; note: potency is the fitted concentration of half-maximal effect)
Procedure, shortened: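 Read-out: beta-lactamase FRET fluorescence after 2 h room-temperature incubation with LiveBLAzer B/G substrate. Cells were HEK293H carrying a UAS-bla reporter for PPARd, treated at 37 C with DMSO-dissolved compounds.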

[14] = molecular target: Peroxisome proliferator-activated receptor delta (Homo sapiens) (UniProt Q03181); experiment: qHTS assay to identify small molecule antagonists of the peroxisome proliferator-activated receptor delta (PPARd) signaling pathway (AID 743215; active = well fitted inhibition curve with a large enough effect in the signal ratio in the repeat runs, not every such curve was filed as active; the % refers to the signal ratio;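 note: cells stimulated with agonist L165041 at 300 nM final during compound exposure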; note: potency is the fitted concentration of half-maximal effect)
Procedure, shortened: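 Screen format: qHTS, antagonist mode. HEK293H PPARd-bla cells received compound and 300 nM L165041 (final), 17 h, 37 C. Beta-lactamase detected via FRET substrate fluorescence, 2 h, room temperature.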

[15] = molecular target: Vitamin D3 receptor (Homo sapiens) (UniProt P11473); experiment: qHTS assay to identify small molecule antagonists of the vitamin D receptor (VDR) signaling pathway (AID 743223; active = well fitted inhibition curve with a large enough effect in the signal ratio in the repeat runs, not every such curve was filed as active; the % refers to the signal ratio; note: potency is the fitted concentration of half-maximal effect)
Procedure, shortened: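 Inhibition of agonist-driven VDR signalling is scored in VDR-bla cells: 3 nM final 1alpha,25-dihydroxyvitamin D3 plus compound, 16 h at 37C, then beta-lactamase detection by FRET substrate fluorescence after 2 h.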

[16] = qHTS assay to identify small molecule agonists of the AP-1 signaling pathway (AID 1159526; calls by dose curve; note: potency is the fitted concentration of half-maximal effect)
[17] = molecular target: Retinoic acid receptor RXR-alpha (Homo sapiens) (UniProt P19793); experiment: qHTS assay to identify small molecule agonists of the RXR signaling pathway (AID 1159527; calls by dose curve; note: nearly all actives have a fitted effect of over 35% in size)
Procedure, shortened: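 Using 9-cis retinoic acid as the reference agonist, chemicals were tested in HEK 293T cells […] for 16 hr; substrate loading lasted 2 hr at room temperature.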

[18] = molecular target: Vitamin D3 receptor (Homo sapiens) (UniProt P11473); experiment: qHTS assay to identify small molecule agonists of the vitamin D receptor (VDR) signaling pathway (AID 743222; calls by dose curve)
Procedure, shortened: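 Using LiveBLAzer B/G FRET detection, agonism was scored in VDR-bla cells exposed overnight (16 h, 37C) to DMSO-dissolved compounds; substrate incubation was 2 h at room temperature.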

[19] = qHTS assay to identify small molecule agonists of the endoplasmic reticulum stress response signaling pathway (AID 1159516; active = well fitted activation curve with a large enough effect in the signal ratio in the repeat runs, not every such curve was filed as active; the % refers to the signal ratio)
Procedure, shortened: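 For this screen, HeLa cells stably carrying beta-lactamase under the ER stress response element received test compounds, positive controls or DMSO for 5 hr at 37 C; B/G FRET substrate was then added and dual-wavelength emission recorded.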

[20] = qHTS assay to identify small molecule agonists of the endoplasmic reticulum stress response signaling pathway - cell viability counter screen (AID 1159517; calls by dose curve)
Procedure, shortened: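 Steps: seed 1,500 ESRE-bla HeLa cells per well; incubate overnight at 37 C, 5% CO2; add compounds in DMSO for 5 hr; run FRET substrate 2 hr RT; add CellTiter-Glo, wait 30 min, read luminescence.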

Measured: Potency

Chain of Peroxisome proliferator-activated receptor delta (Homo sapiens) (Q03181 whole entry, looked up): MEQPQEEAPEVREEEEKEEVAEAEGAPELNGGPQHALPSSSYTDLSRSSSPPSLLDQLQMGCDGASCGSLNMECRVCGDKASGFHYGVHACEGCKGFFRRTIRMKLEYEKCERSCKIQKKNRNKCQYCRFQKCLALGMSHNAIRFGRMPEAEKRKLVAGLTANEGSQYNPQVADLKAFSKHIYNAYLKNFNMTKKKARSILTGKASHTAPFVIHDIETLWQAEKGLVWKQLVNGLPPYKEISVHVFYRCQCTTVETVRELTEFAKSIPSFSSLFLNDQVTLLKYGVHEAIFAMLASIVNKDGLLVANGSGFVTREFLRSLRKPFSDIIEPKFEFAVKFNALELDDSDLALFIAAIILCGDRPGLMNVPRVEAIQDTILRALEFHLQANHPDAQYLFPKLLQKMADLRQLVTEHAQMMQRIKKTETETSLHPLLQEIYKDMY
Chain of Retinoic acid receptor RXR-alpha (Homo sapiens) (P19793 whole entry, looked up): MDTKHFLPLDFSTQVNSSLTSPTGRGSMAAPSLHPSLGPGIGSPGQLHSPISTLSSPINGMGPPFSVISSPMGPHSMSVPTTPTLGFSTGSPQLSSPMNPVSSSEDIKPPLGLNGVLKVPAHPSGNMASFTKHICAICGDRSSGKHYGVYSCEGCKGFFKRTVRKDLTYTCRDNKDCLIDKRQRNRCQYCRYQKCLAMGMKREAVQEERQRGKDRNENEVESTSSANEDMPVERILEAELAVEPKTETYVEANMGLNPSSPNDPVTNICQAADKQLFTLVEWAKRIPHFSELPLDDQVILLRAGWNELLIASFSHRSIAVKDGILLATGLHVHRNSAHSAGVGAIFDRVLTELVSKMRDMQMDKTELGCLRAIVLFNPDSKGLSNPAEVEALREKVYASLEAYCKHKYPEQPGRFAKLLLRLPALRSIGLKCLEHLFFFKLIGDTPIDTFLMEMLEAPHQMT
Chain of Bile acid receptor (Homo sapiens) (Q96RI1 whole entry, looked up): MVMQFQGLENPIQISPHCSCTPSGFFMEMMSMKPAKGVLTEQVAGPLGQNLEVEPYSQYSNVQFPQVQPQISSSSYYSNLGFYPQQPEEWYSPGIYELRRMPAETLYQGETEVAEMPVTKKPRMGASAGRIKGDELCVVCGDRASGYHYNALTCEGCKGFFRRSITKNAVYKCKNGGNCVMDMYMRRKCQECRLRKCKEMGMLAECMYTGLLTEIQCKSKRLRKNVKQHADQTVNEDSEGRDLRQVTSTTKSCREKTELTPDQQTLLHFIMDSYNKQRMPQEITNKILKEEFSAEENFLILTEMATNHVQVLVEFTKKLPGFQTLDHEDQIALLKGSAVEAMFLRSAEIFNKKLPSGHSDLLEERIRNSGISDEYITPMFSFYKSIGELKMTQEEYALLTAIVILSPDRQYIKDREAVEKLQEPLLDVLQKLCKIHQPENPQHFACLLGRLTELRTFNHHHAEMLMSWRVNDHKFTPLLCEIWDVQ
Chain of Vitamin D3 receptor (Homo sapiens) (P11473 whole entry, looked up): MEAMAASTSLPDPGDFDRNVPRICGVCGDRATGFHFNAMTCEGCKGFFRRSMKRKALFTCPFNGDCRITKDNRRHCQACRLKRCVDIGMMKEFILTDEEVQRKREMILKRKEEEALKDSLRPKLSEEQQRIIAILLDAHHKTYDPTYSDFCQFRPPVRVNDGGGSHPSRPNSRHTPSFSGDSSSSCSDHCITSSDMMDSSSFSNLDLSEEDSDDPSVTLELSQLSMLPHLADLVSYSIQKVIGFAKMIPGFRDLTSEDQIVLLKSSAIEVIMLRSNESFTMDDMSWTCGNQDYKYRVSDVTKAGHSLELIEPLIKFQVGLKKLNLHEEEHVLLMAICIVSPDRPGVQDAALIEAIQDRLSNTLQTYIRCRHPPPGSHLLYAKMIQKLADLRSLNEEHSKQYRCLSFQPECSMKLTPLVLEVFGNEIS

CC(=O)[O-].CC(=O)[O-].[Hg+2]
active: [1] 1.74 µM | [2] 3.47 µM | [3] 1.1 µM | [4] 3.09 µM | [5] 1.74 µM | [6] 3.09 µM | [7] 0.871 µM | [8] 1.22 µM | [9] 3.89 µM

O=c1ssc(Cl)c1Cl
active: [1] 49 µM | [5] 43.6 µM | [7] 27.5 µM | [8] 15.4 µM | [12] 17.2 µM
inactive: [10] | [11] | [4]

CCCCCCCCCCCCCCC(Br)C(=O)O (stereo not drawn)
inactive: [14] | [10] | [15] | [8] | [9] | [16] | [17]
active: [13] 13.8 µM | [3] 21.9 µM | [7] 54.9 µM

CCCCN(CCCC)C(=S)[S-].CCCCN(CCCC)C(=S)[S-].[Zn+2]
inactive: [7] | [8]
active: [1] 6.16 µM | [2] 12.3 µM | [3] 8.7 µM | [4] 13.8 µM | [5] 5.49 µM | [6] 11 µM | [12] 13.7 µM

[Hg+2].[I-].[I-]
active: [1] 2.19 µM | [2] 3.47 µM | [3] 3.09 µM | [4] 3.89 µM | [5] 1.55 µM | [6] 5.49 µM | [7] 7.76 µM | [8] 2.17 µM

CN(C)C1CSSSC1
inactive: [1] | [13] | [2] | [4] | [5] | [6] | [7] | [8] | [9] | [16]

CCCSP(=O)(OCC)SCCC
inactive: [11] | [5] | [7] | [8] | [9] | [16]

FC(F)(F)c1cccc(C2=CCN(CCc3ccc4ccccc4c3)CC2)c1
inactive: [1] | [13] | [2] | [10] | [3] | [11] | [4] | [18] | [15] | [6] | [19] | [20] | [8] | [12] | [9] | [17]

BrCBr
inactive: [1] | [13] | [2] | [14] | [3] | [4] | [18] | [15] | [5] | [6] | [19] | [20] | [8] | [9] | [16] | [17]

CCOc1cc(C(C)(C)C)ccc1C1COC(c2c(F)cccc2F)=N1 (stereo not drawn)
active: [1] 29.7 µM | [2] 33.4 µM | [14] 29.7 µM | [3] 33.4 µM | [4] 29.7 µM | [5] 23.6 µM | [12] 33.1 µM
inactive: [7]

CC(C)CC(C)(c1ccc(O)cc1)c1ccc(O)cc1
inactive: [11]
active: [1] 55.1 µM and 34.7 µM | [15] 54.9 µM | [5] 49 µM | [7] 49.1 µM | [12] 43.4 µM and 48.6 µM | [9] 43.8 µM
55.1 µM (active) and inactive: [4]

CCCN(CCC)CCc1c[nH]c2ccccc12
active: [16] 43.1 µM
inactive: [1] | [13] | [2] | [14] | [10] | [3] | [4] | [15] | [5] | [6] | [19] | [20] | [8]

Oc1cc(Cl)c(Cl)c(Cl)c1
inactive: [11] | [4] | [15] | [7]
active: [1] 46.5 µM | [5] 36.9 µM | [6] 41.4 µM | [12] 29.1 µM

CCOC(=O)CC(=O)CCl
active: [12] 48.6 µM
inactive: [1] | [2] | [3] | [4] | [18] | [5] | [6] | [7] | [16]

CCN
inactive: [1] | [2] | [3] | [4] | [6] | [19] | [20] | [8] | [9] | [16] | [17]

Cc1cc(C)c(C2=C(OC(=O)CC(C)(C)C)C3(CCCC3)OC2=O)c(C)c1
inactive: [1] | [13] | [2] | [14] | [10] | [3] | [11] | [4] | [5] | [6] | [19] | [20] | [8] | [12] | [16] | [17]

CC(C)(C)c1ccc(CSc2cnn(C(C)(C)C)c(=O)c2Cl)cc1
active: [12] 0.154 µM
inactive: [4] | [19] | [20] | [9] | [16]

[Cl][Sb]([Cl])[Cl]
inactive: [13] | [2] | [3] | [4] | [5] | [6] | [19] | [20] | [9]
active: [8] 48.6 µM | [12] 5.45 µM

CCCN(CC)CC1COC2(CCC(C(C)(C)C)CC2)O1 (stereo not drawn)
inactive: [1] | [13] | [2] | [3] | [4] | [18] | [15] | [5] | [6] | [19] | [20] | [8] | [12] | [16] | [17]

FC(Cl)(Cl)Cl
inactive: [1] | [2] | [10] | [3] | [11] | [4] | [5] | [6] | [19] | [20] | [8] | [12] | [9] | [16] | [17]

O=[N+]([O-])c1ccc(Oc2ccc(C(F)(F)F)cc2[N+](=O)[O-])cc1
inactive: [1] | [13] | [2] | [10] | [11] | [4] | [18] | [5] | [6] | [19] | [20] | [12] | [9] | [16]

CC(C)CCCCCOC(=O)c1ccccc1C(=O)OCCCCCC(C)C
inactive: [1] | [13] | [2] | [14] | [10] | [3] | [11] | [4] | [15] | [5] | [6] | [19] | [20] | [8] | [9] | [16]

N#CNC#N
inactive: [1] | [2] | [10] | [3] | [11] | [4] | [15] | [5] | [19] | [20] | [8] | [12] | [9] | [16] | [17]

C1CCC2CCCCC2C1 (stereo not drawn)
inactive: [1] | [13] | [2] | [14] | [10] | [3] | [11] | [4] | [15] | [5] | [6] | [19] | [20] | [8] | [12] | [16] | [17]

O=c1[nH]c2ccccc2n1CCCN1CCC(n2c(=O)[nH]c3cc(Cl)ccc32)CC1
inactive: [4] | [5] | [6] | [19] | [20] | [8] | [9]
